PubChem BioAssay AID1159580 (chemical genetic matrix, 2015)
The whole screen tested about 5,500 compounds, of which about 2,000 (36%) were called active. About 18% were inconclusive and are not listed. This is one part of the list. Unmarked numbers belong to inactive results. Rule as the data show it: active = normalized growth mostly below about 0.91 (no sharp cut-off); inconclusive = no clear call, values can overlap the other calls; inactive = mostly above about 0.92.

Assay: chemical genetic growth profiling, strain panel (AID 1159580);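 also: tested at 20 µM; growth read once vehicle control cultures reached saturation at 30 °C; 1 = growth at the plate median or of vehicle wells; lower values mean less growth of the strain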
Conditions: growth OD
[1] = S. cerevisiae deletion strains, locus YAL013W, strain DEP1, active compounds read low
[2] = S. cerevisiae deletion strains, locus YJR075W, strain HOC1, active compounds read low
[3] = S. cerevisiae deletion strains, locus YMR263W, strain SAP30, active compounds read low
[4] = S. cerevisiae deletion strains, locus YNL153C, strain GIM3, active compounds read low
[5] = S. cerevisiae deletion strains, locus YNL322C, strain KRE1, active compounds read low
[6] = S. cerevisiae deletion strains, locus YPL055C, strain LGE1, active compounds read low
[7] = S. cerevisiae deletion strains, locus YBR229C, strain ROT2, active compounds read low
[8] = S. cerevisiae deletion strains, locus YDL101C, strain DUN1, active compounds read low
[9] = S. cerevisiae deletion strains, locus YDR150W, strain NUM1, active compounds read low
[10] = S. cerevisiae deletion strains, locus YEL061C, strain CIN8, active compounds read low
[11] = S. cerevisiae deletion strains, locus YGR078C, strain PAC10, active compounds read low
[12] = S. cerevisiae deletion strains, locus YHR030C, strain SLT2, active compounds read low
[13] = S. cerevisiae deletion strains, locus YHR087W, strain rtc3, active compounds read low
[14] = S. cerevisiae deletion strains, locus YJR043C, strain POL32, active compounds read low
[15] = S. cerevisiae deletion strains, locus YLR039C, strain RIC1, active compounds read low
[16] = S. cerevisiae deletion strains, locus YLR058C, strain SHM2 (second series), active compounds read low
[17] = S. cerevisiae deletion strains, locus YLR085C, strain ARP6, active compounds read low
[18] = S. cerevisiae deletion strains, locus YLR262C, strain YPT6, active compounds read low
[19] = S. cerevisiae deletion strains, locus YML094W, strain GIM5, active compounds read low
[20] = S. cerevisiae deletion strains, locus YMR219W, strain ESC1, active compounds read low
[21] = S. cerevisiae deletion strains, locus YNL298W, strain CLA4 (second series), active compounds read low
[22] = S. cerevisiae deletion strains, locus YNR030W, strain Alg12, active compounds read low
[23] = S. cerevisiae deletion strains, locus YOL006C, strain TOP1, active compounds read low
[24] = S. cerevisiae deletion strains, locus YPL241C, strain CIN2, active compounds read low
[25] = S. cerevisiae deletion strains, locus YPR135W, strain CTF4, active compounds read low

`C[C@@H](NC(=O)/C(C#N)=C/c1ccc(O)c(O)c1)c1ccccc1` gave a normalized growth [1] of 0.997, a normalized growth (S. cerevisiae deletion strains, locus YAL040C, strain CLN3, active compounds read low) of 0.993 and a normalized growth (S. cerevisiae deletion strains, locus YCL061C, strain MRC1 (second series), active compounds read low) of 0.983. The normalized growth (S. cerevisiae deletion strains, locus YDR363W, strain ESC2, active compounds read low) was 1.01, the normalized growth (S. cerevisiae deletion strains, locus YER002W, strain NOP16, active compounds read low) was 0.998 and the normalized growth [2] was 0.963. The normalized growth [3] was 1, the normalized growth (S. cerevisiae deletion strains, locus YMR307W, strain GAS1, active compounds read low) was 1.01 and the normalized growth [4] was 0.978. The normalized growth (S. cerevisiae deletion strains, locus YNL175C, strain NOP13, active compounds read low) was 1, the normalized growth (S. cerevisiae deletion strains, locus YNL197C, strain WHI3, active compounds read low) was 1 and the normalized growth (S. cerevisiae deletion strains, locus YNL224C, strain SQS1, active compounds read low) was 1.01. The normalized growth [5] was 1.01, the normalized growth (S. cerevisiae deletion strains, locus YOR083W, strain WHI5 (second series), active compounds read low) was 1.01 and the normalized growth [6] was 0.932.
For `CCCc1cc(=O)oc2cc(OCC(=O)OCC)ccc12`, the normalized growth [1] was 0.997, the normalized growth [7] was 0.971 and the normalized growth [8] was 0.945. It also gave a normalized growth [9] of 0.986, a normalized growth [10] of 0.963 and a normalized growth [11] of 0.985. It also gave a normalized growth [12] of 0.759, a normalized growth [13] of 0.963 and a normalized growth (S. cerevisiae deletion strains, locus YJL187C, strain SWE1, active compounds read low) of 0.991. The normalized growth [14] was 1, the normalized growth [2] was 0.972 and the normalized growth (S. cerevisiae deletion strains, locus YKL190W, strain CNB1, active compounds read low) was 0.995. The normalized growth [15] was 0.925, the normalized growth [16] was 0.991 and the normalized growth [17] was 0.913. The normalized growth [18] was 0.958, the normalized growth [19] was 0.883 and the normalized growth [20] was 0.987. It also gave a normalized growth [3] of 1.03, a normalized growth [4] of 0.98 and a normalized growth [21] of 0.961. For the same compound, the normalized growth [5] was 0.995, the normalized growth [22] was 0.965 and the normalized growth [23] was 0.864. The normalized growth [6] was 0.922, the normalized growth [24] was 1.04 and the normalized growth [25] was 0.82. The normalized growth (S. cerevisiae strains, strain wild type, active compounds read low) was 0.99.
Work on `Cc1nn(-c2cccc(Cl)c2)c2oc(=O)cc(C(F)(F)F)c12` yielded a normalized growth (S. cerevisiae deletion strains, locus YAR019C, strain CDC15, active compounds read low) of 0.977, a normalized growth (S. cerevisiae deletion strains, locus YBL105C, strain PKC1, active compounds read low) of 0.966 and a normalized growth (S. cerevisiae deletion strains, locus YBR135W, strain CKS1, active compounds read low) of 0.975. The normalized growth (S. cerevisiae deletion strains, locus YBR136W, strain MEC1, active compounds read low) was 0.974, the normalized growth (S. cerevisiae deletion strains, locus YBR160W, strain CDC28, active compounds read low) was 0.974 and the normalized growth (S. cerevisiae deletion strains, locus YDL017W, strain CDC7, active compounds read low) was 0.968. It also gave a normalized growth (S. cerevisiae deletion strains, locus YDL028C, strain MPS1, active compounds read low) of 0.979, a normalized growth [8] of 0.961 and a normalized growth (S. cerevisiae deletion strains, locus YDL108W, strain KIN28, active compounds read low) of 0.968. The normalized growth (S. cerevisiae deletion strains, locus YDL132W, strain cdc53, active compounds read low) was 0.972, the normalized growth (S. cerevisiae deletion strains, locus YDL214C, strain PRR2, active compounds read low) was 0.609 (active) and the normalized growth (S. cerevisiae deletion strains, locus YDR052C, strain DBF4, active compounds read low) was 0.96. The normalized growth (S. cerevisiae deletion strains, locus YDR054C, strain cdc34, active compounds read low) was 0.973, the normalized growth (S. cerevisiae deletion strains, locus YDR226W, strain ADK1, active compounds read low) was 0.962 and the normalized growth (S. cerevisiae deletion strains, locus YDR477W, strain SNF1, active compounds read low) was 0.566 (active). The normalized growth (S. cerevisiae deletion strains, locus YER123W, strain YCK3, active compounds read low) was 0.342 (active), the normalized growth (S. cerevisiae deletion strains, locus YER133W, strain GLC7, active compounds read low) was 0.48 (active) and the normalized growth (S. cerevisiae deletion strains, locus YFL009W, strain cdc4, active compounds read low) was 0.964. The normalized growth (S. cerevisiae deletion strains, locus YFL029C, strain CAK1, active compounds read low) was 0.976, the normalized growth (S. cerevisiae deletion strains, locus YFR003C, strain YPI1, active compounds read low) was 0.966 and the normalized growth (S. cerevisiae deletion strains, locus YFR019W, strain FAB1, active compounds read low) was 0.572 (active). For the same compound, the normalized growth (S. cerevisiae deletion strains, locus YFR028C, strain CDC14, active compounds read low) was 0.971, the normalized growth (S. cerevisiae deletion strains, locus YGR040W, strain KSS1, active compounds read low) was 0.654 (active) and the normalized growth (S. cerevisiae deletion strains, locus YGR052W, strain FMP48, active compounds read low) was 0.538 (active). For the same compound, the normalized growth (S. cerevisiae deletion strains, locus YGR092W, strain DBF2, active compounds read low) was 0.367 (active), the normalized growth [12] was 0.154 (active) and the normalized growth (S. cerevisiae deletion strains, locus YHR079C, strain IRE1, active compounds read low) was 0.231 (active). For the same compound, the normalized growth (S. cerevisiae deletion strains, locus YHR082C, strain KSP1, active compounds read low) was 0.508 (active), the normalized growth (S. cerevisiae deletion strains, locus YHR205W, strain SCH9, active compounds read low) was 0.615 and the normalized growth (S. cerevisiae deletion strains, locus YIL147C, strain SLN1, active compounds read low) was 0.976. The normalized growth (S. cerevisiae deletion strains, locus YJL095W, strain BCK1, active compounds read low) was 0.359 (active), the normalized growth (S. cerevisiae deletion strains, locus YJL128C, strain PBS2, active compounds read low) was 0.95 and the normalized growth (S. cerevisiae deletion strains, locus YJL157C, strain FAR1, active compounds read low) was 0.467 (active). The normalized growth (S. cerevisiae deletion strains, locus YJR016C, strain ILV3, active compounds read low) was 0.976, the normalized growth (S. cerevisiae deletion strains, locus YJR066W, strain TOR1 (second series), active compounds read low) was 0.552 (active) and the normalized growth (S. cerevisiae deletion strains, locus YJR066W, strain TOR1, active compounds read low) was 0.343 (active). The normalized growth (S. cerevisiae deletion strains, locus YKL048C, strain ELM1, active compounds read low) was 0.753 (active), the normalized growth (S. cerevisiae deletion strains, locus YKL067W, strain YNK1, active compounds read low) was 0.705 (active) and the normalized growth (S. cerevisiae deletion strains, locus YKL101W, strain HSL1, active compounds read low) was 0.776. The normalized growth (S. cerevisiae deletion strains, locus YKL193C, strain SDS22, active compounds read low) was 0.975, the normalized growth (S. cerevisiae deletion strains, locus YKL203C, strain TOR2, active compounds read low) was 0.614 (active) and the normalized growth (S. cerevisiae deletion strains, locus YLR113W, strain HOG1, active compounds read low) was 0.35 (active). The normalized growth (S. cerevisiae deletion strains, locus YLR133W, strain CKI1, active compounds read low) was 0.545 (active), the normalized growth (S. cerevisiae deletion strains, locus YLR403W, strain SFP1, active compounds read low) was 0.393 (active) and the normalized growth (S. cerevisiae deletion strains, locus YML070W, strain DAK1, active compounds read low) was 0.515 (active). The normalized growth (S. cerevisiae deletion strains, locus YMR001C, strain CDC5, active compounds read low) was 0.962, the normalized growth (S. cerevisiae deletion strains, locus YMR205C, strain PFK2 (second series), active compounds read low) was 0.78 and the normalized growth (S. cerevisiae deletion strains, locus YMR277W, strain FCP1, active compounds read low) was 0.98. The normalized growth (S. cerevisiae deletion strains, locus YNL006W, strain LST8, active compounds read low) was 0.977, the normalized growth (S. cerevisiae deletion strains, locus YNL020C, strain ARK1, active compounds read low) was 0.574 (active) and the normalized growth (S. cerevisiae deletion strains, locus YNL161W, strain CBK1, active compounds read low) was 0.968. The normalized growth (S. cerevisiae deletion strains, locus YNL183C, strain NPR1, active compounds read low) was 0.464 (active), the normalized growth (S. cerevisiae deletion strains, locus YNL207W, strain RIO2, active compounds read low) was 0.963 and the normalized growth (S. cerevisiae deletion strains, locus YNL222W, strain SSU72, active compounds read low) was 0.975. For the same compound, the normalized growth (S. cerevisiae deletion strains, locus YNL307C, strain MCK1 (second series), active compounds read low) was 0.536 (active), the normalized growth (S. cerevisiae deletion strains, locus YOL078W, strain AVO1, active compounds read low) was 0.97 and the normalized growth (S. cerevisiae deletion strains, locus YOL136C, strain PFK27, active compounds read low) was 0.342 (active). For the same compound, the normalized growth (S. cerevisiae deletion strains, locus YOR061W, strain CKA2, active compounds read low) was 0.681, the normalized growth (S. cerevisiae deletion strains, locus YOR119C, strain RIO1, active compounds read low) was 0.544 (active) and the normalized growth (S. cerevisiae deletion strains, locus YOR231W, strain MKK1, active compounds read low) was 0.501 (active). The normalized growth (S. cerevisiae deletion strains, locus YOR329C, strain SCD5, active compounds read low) was 0.964, the normalized growth (S. cerevisiae deletion strains, locus YPL031C, strain PHO85, active compounds read low) was 0.535 (active) and the normalized growth (S. cerevisiae deletion strains, locus YPL153C, strain RAD53, active compounds read low) was 0.6 (active). For the same compound, the normalized growth (S. cerevisiae deletion strains, locus YPL204W, strain HRR25, active compounds read low) was 0.469 (active), the normalized growth (S. cerevisiae deletion strains, locus YPL209C, strain IPL1, active compounds read low) was 0.972 and the normalized growth (S. cerevisiae deletion strains, locus YPL256C, strain CLN2, active compounds read low) was 0.201 (active). It also gave a normalized growth (S. cerevisiae deletion strains, locus YPR025C, strain CCL1, active compounds read low) of 0.968, a normalized growth (S. cerevisiae deletion strains, locus YPR106W, strain ISR1, active compounds read low) of 0.979 and a normalized growth (S. cerevisiae deletion strains, locus YPR111W, strain DBF20, active compounds read low) of 0.96. For the same compound, the normalized growth (S. cerevisiae deletion strains, strain NNK1, active compounds read low) was 0.978 and the normalized growth (S. cerevisiae deletion strains, strain TSCII, active compounds read low) was 0.967.
With `CCCc1cc(=O)oc2c1c(C)nn2-c1ccccc1` the normalized growth [1] was 0.932 (active), the normalized growth [7] was 0.94 and the normalized growth [8] was 0.954. The normalized growth (S. cerevisiae deletion strains, locus YDL134C, strain PPH21, active compounds read low) was 0.938, the normalized growth [9] was 0.978 and the normalized growth [10] was 0.885 (active). The normalized growth [11] was 0.935, the normalized growth [12] was 0.432 (active) and the normalized growth [13] was 0.862 (active). The normalized growth [14] was 0.998, the normalized growth [2] was 0.869 (active) and the normalized growth [15] was 0.786 (active). For the same compound, the normalized growth [16] was 0.923 (active), the normalized growth [17] was 0.539 (active) and the normalized growth [18] was 0.744 (active). The normalized growth [19] was 0.921, the normalized growth [20] was 0.938 (active) and the normalized growth [3] was 0.956. For the same compound, the normalized growth [4] was 0.864 (active), the normalized growth [21] was 0.839 (active) and the normalized growth [5] was 0.944. The normalized growth [22] was 0.875 (active), the normalized growth [23] was 0.599 (active) and the normalized growth [6] was 0.799 (active). For the same compound, the normalized growth [24] was 0.782 (active) and the normalized growth [25] was 0.552 (active).
